# Measured values taken from PubChem BioAssay (NCI).
# About 83,000 compounds went through this panel and 20% of them were active in at least one assay; those are over-represented in the sample as a whole.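 The test compound was applied at a single concentration to cells in 96-well plates for 48 hours, and percent growth was recorded.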 Values without a mark were called inactive. The source made the active and inactive calls. How the source made its calls: active means growth percent below 10; inactive means the rest.
# System: NCI-H322M lung
# Test: NCI-60 one-dose screen, 48 h (100 = growth as untreated, 0 = no growth, -100 = all killed)
# Details: 10 µM
row,SMILES,growth
1,C[C@H]1[C@H](C)CC[C@]2(COC(=O)CCC(=O)NCC#CCN3CCNCC3)CC[C@]3(C)C(=CC[C@@H]4[C@@]5(C)CCCNC(C)(C)[C@@H]5CC[C@]43C)[C@H]12,77.2%
2,CC[C@@]1(O)C(=O)OCc2c1cc1n(c2=O)Cc2c-1nc1cc(F)c(C)c3c1c2[C@@H](N)CC3,0.642% (active)
3,Cc1cccc2cc(-c3cc(-c4ccccc4)nc(=S)[nH]3)c(Cl)nc12,90.2%
4,Cc1ccc(CNC(=O)Cc2ccc3c(c2)CN(C2CCC(=O)NC2=O)C3=O)cc1 (stereo not given),16.1%
5,CONC[C@]1(C)C=C2C(=O)[C@](C)(O)C3(CC3)C(C)=C2[C@H]1O,-9.89% (active)
6,CC1(C)CC[C@]2(C(=O)N3CCOCC3)CC[C@]3(C)C(=CC[C@@H]4[C@@]5(C)CC[C@H](NCO)C(C)(C)[C@@H]5CC[C@]43C)[C@H]2C1,-97.8% (active)
7,NS(=O)(=O)c1ccc(N=Nc2c(O)n(CC(=O)Nc3ccccc3Br)c3ccccc23)cc1,50.3%
8,CNC(=O)c1cccc(N2CCc3c2ccc(NC(=O)Nc2ccc(N4CCN(C)CC4)c(C(F)(F)F)c2)c3F)c1,-92% (active)
9,O=C(NCCCCC(c1ccc(F)cc1)c1ccc(F)cc1)NCCCc1cccnc1,64.8%
10,CC(=O)Nc1ccc(-c2cn(-c3cccc(C(=O)Nc4ccc(Cl)c(C(F)(F)F)c4)c3)nn2)cn1,-18.7% (active)
11,CCCS(=O)(=O)c1oc(-c2ccc(F)cc2)nc1S(=O)(=O)c1ccc(F)cc1,89.8%
12,O=C(Cn1nc(-c2ccccc2)ccc1=O)NN1C(=O)c2ccccc2C1=O,117%
13,CC(=O)NCC1=C(C)C=C2C(=O)[C@](C)(O)C3(CC3)C(C)=C21,-30% (active)
14,CCN1CCN(Cc2ccc(C(=O)Nc3cccc(-c4cn(-c5ccc6oc(=O)ccc6c5)nn4)c3)cc2C(F)(F)F)CC1,-100% (active)
15,CCOP(=O)(OCC)O[C@H]1CCC(=O)[C@@H]2[C@H]1[C@H]1C[C@@H]3[C@@]4(C)CCCC(C)(C(=O)OC)[C@@H]4CC[C@@]23C=C1C(C)C (stereo not given in full),102%
16,O=C1Nc2ccc(F)cc2/C1=C/c1cccc(OCc2ccccn2)c1,77%
17,CC1=N/C(=C\c2ccc(N(C)C)cc2)C(=O)N1CCc1ccc(S(N)(=O)=O)cc1,107%
18,O=C(Nc1ccc(I)cc1F)c1cc(-c2ccc(F)cc2F)ccc1O,6.19% (active)
19,C/C(=N\NC(N)=S)c1ccc(Nc2nc(SC(C)C)nc(-c3ccccc3)c2C#N)cc1,74.3%
20,COc1ccc2c(c1)N=C(C(=O)O)/C2=C/c1sc(Nc2ccc(O)cc2)nc1O,92.5%
21,COc1cc(-c2nc3cc(Cl)c(Cl)cc3[nH]2)ccc1OCc1nnc(-c2ccc(Br)cc2)o1,38.8%
22,Cc1ccc(NC(=O)c2ccc(-n3c(=O)[nH]c4ccccc4c3=O)cc2)cc1,99.9%
23,CC(=C(c1ccc(OCCN2CCCCC2)cc1)c1ccc(OCCN2CCCCC2)cc1)c1ccccc1,60.9%
24,CCCCCc1ccc(S(=O)(=O)N(C(C)=O)c2cc(-c3csc(N(C)C(C)=O)n3)ccc2N2CCN(C)CC2)cc1,55.8%
25,COc1cc2c3c(n(CCCNC(C)C)c(=O)c2cc1OC)-c1nc2c(cc1C3=O)OCO2,60.3%
